# Test results taken from PubChem BioAssay (EPA / NIEHS).
# Results filed as inconclusive are left out. The source made the active and inactive calls. The calls were made as follows: active = hit-call score of the fitted dose curve at least 0.9, where 1 is the maximum; inconclusive = response in the unintended direction; inactive = score below 0.9.
# Key:
# [1] = target: guinea pig Sigma Receptor, Non-selective Binding, SIGMAR1 (gene 100135589) (UniProt Q60492); assay: NVS_OR_gSIGMA_NonSelective: NovaScreen (NVS) Nuclear Receptor Binding Assay for guinea pig Sigma Receptor, Non-selective Binding (AID 2283367)
# Outline: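 Guinea pig brain membranes, cell-free radioligand binding; read 1 h after dosing by filter-based scintillation counting. Loss of signal vs DMSO baseline taken as displacement. Primary screen single concentration 25 uM in duplicate; actives retested in concentration series.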
# [2] = system: rat Norepinephrine Transporter (NET), gene 83511; assay: NVS_TR_rNET: NovaScreen (NVS) Transporter Assay for rat Norepinephrine Transporter (NET) (AID 2283373)
# Outline: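 Rat forebrain membranes; radioligand binding measured by filter-based scintillation counting 1 hour after dosing. Loss of specific binding versus DMSO baseline scored; primary screen in duplicate at 25 uM, actives followed up in concentration series.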
# [3] = target: human Norepinephrine Transporter (NET), SLC6A2 (gene 6530) (UniProt P23975); assay: NVS_TR_hNET: NovaScreen (NVS) Transporter Assay for human Norepinephrine Transporter (NET) (AID 2283377);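 also: cell-free membrane protein extracted from CHO cells expressing human NET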
# Outline: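 Radioligand binding to human NET in cell-free CHO-derived protein preparations, read by filter-based scintillation counting 1 hour after dosing. Loss of signal versus DMSO baseline indicated displacement; primary screening in duplicate at 25 uM, actives then titrated.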
# [4] = target: Estrogen receptor beta (Homo sapiens) (UniProt Q92731); assay: OT_ER_ERbERb_1440: Odyssey Thera (OT) 24-hour HEK293T Protein-Complementation Assay for Estrogen Receptor-beta/-beta Homodimer (AID 2283380);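 also: fluorescence gain from ER beta LBD homodimer complementation read by laser scanning cytometry; scored as signal increase over DMSO baseline for both agonists and antagonists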
# Outline: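 HEK293T cells stably expressing human ER-beta LBD (aa 310-547) PCA homodimer pair, dosed 24 h; formaldehyde-fixed, Draq5-stained. Readout: increase in nuclear (agonist) or nuclear plus cytoplasmic (antagonist) fluorescence intensity versus DMSO, gain-of-signal fitting.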
# [5] = target: human Dopamine Transporter (DAT), SLC6A3 (gene 6531) (UniProt Q01959); assay: NVS_TR_hDAT: NovaScreen (NVS) Transporter Assay for human Dopamine Transporter (DAT) (AID 2283374);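 also: activity means loss of bound radioligand signal relative to DMSO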
# Outline: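 Cell-free radioligand binding to extracted human DAT protein, read 1 h after dosing by filter-based scintillation counting. Loss of specific binding scored against DMSO baseline; primary screen in duplicate at 25 uM, actives then run in concentration series.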
# [6] = target: PGR (gene 5241) (UniProt P06401); assay: NVS_NR_hPR: NovaScreen (NVS) Nuclear Receptor Binding Assay for human Progestron Receptor (PR) (AID 2283360);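 also: active means loss of bound radioligand signal versus DMSO baseline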
# Outline: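 Competitive displacement of a labelled radioligand from T47D-derived receptor protein is measured in a cell-free format. Initial testing uses 25 uM in duplicate, with positive and negative controls on every plate.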
# [7] = target: human Thyroid Receptor Alpha (TRa), THRA (gene 7067) (UniProt P10827); assay: NVS_NR_hTRa_Antagonist: NovaScreen (NVS) Nuclear Receptor Binding Assay for human Thyroid Receptor Alpha Antagonism (TRa) (AID 2283362);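 also: activity is loss of signal relative to DMSO baseline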
# Outline: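 Cell-free AlphaLISA chemiluminescent binding read 1 h after dosing, antagonist mode; signal loss versus DMSO baseline. Primary screen in duplicate at 25 uM, then concentration series for actives.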
# [8] = target: Glucocorticoid receptor (Homo sapiens) (UniProt P04150); assay: NVS_NR_hGR: NovaScreen (NVS) Nuclear Receptor Binding Assay for human Glucocorticoid Receptor (GR) (AID 2283363);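 as to AC50: activity is loss of specific radioligand binding signal relative to DMSO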
# Outline: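 Cell-free radioligand binding with extracted receptor protein, read by filter-based scintillation counting 16 hours after dosing. Loss of specific signal versus DMSO baseline was scored. Primary screen ran in duplicate at 25 uM; actives were followed up in concentration series.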
# [9] = target: Peroxisome proliferator-activated receptor gamma (Homo sapiens) (UniProt P37231); assay: NVS_NR_hPPARg: NovaScreen (NVS) Nuclear Receptor Binding Assay for human Peroxisome Proliferator-activated Receptor gamma (PPARg) (AID 2283370)
# Outline: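 Cell-free fluorescence polarization binding to human PPARg protein, read 2 h after dosing. Primary screen in duplicate at 25 uM, actives followed in concentration series; loss of signal relative to DMSO scored.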
# [10] = target: human Serotonin Transporter (SERT), SLC6A4 (gene 6532) (UniProt P31645); assay: NVS_TR_hSERT: NovaScreen (NVS) Transporter Assay for human Serotonin Transporter (SERT) (AID 2283372)
# Outline: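 Radioligand binding to native SERT in human platelet membranes, read by filter-based scintillation counting 1 h after dosing. Primary screen in duplicate at 25 uM; actives followed up in concentration series; loss of signal versus DMSO baseline.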
# [11] = target: rat Serotonin Transporter (SERT), Slc6a4 (gene 25553) (UniProt P31652); assay: NVS_TR_rSERT: NovaScreen (NVS) Transporter Assay for rat Serotonin Transporter (SERT) (AID 2283375)
# Outline: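 Rat forebrain membranes; radioligand displacement at SERT read by filter-based scintillation counting, 1 h after dosing. Screened in duplicate at 25 uM, actives then run in concentration series; loss of signal versus DMSO baseline.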
# [12] = system: guinea pig Dopamine Transporter (DAT), gene 100714898; assay: NVS_TR_gDAT: NovaScreen (NVS) Transporter Assay for guinea pig Dopamine Transporter (DAT) (AID 2283369);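 also: active compounds lower bound radioligand signal relative to DMSO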
# Outline: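 Guinea pig striatal membranes, cell-free radioligand binding with filter-based scintillation counting, read 2 h after dosing. Loss of signal versus DMSO baseline; single-concentration primary (25 uM) then concentration-response up to 50 uM.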
# [13] = target: Nuclear receptor subfamily 1 group I member 2 (Homo sapiens) (UniProt O75469); assay: NVS_NR_hPXR: NovaScreen (NVS) Nuclear Receptor Binding Assay for human Pregnane X Receptor (PXR) (AID 2283365);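 also: a drop in FRET signal versus DMSO baseline means the compound binds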
# Outline: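 Cell-free TR-FRET binding assay with extracted human PXR protein, read 2 h after dosing. Primary screen run in duplicate at 25 uM, actives followed in concentration series; loss of signal fitted against DMSO baseline.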
# [14] = target: Retinoic acid receptor alpha (Homo sapiens) (UniProt P10276); assay: NVS_NR_hRARa_Agonist: NovaScreen (NVS) Nuclear Receptor Binding Assay for human Retinoic Acid Alpha Receptor Agonism (RAR) (AID 2283361)
# Outline: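 Cell-free TR-FRET binding read-out with extracted human RARα protein, read 2 h after compound addition. Gain of signal scored against DMSO baseline. Primary screen at a single 25 uM in duplicate; actives then retested in concentration series.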
# [15] = target: human Peroxisome Proliferator-activated Receptor alpha (PPARa), PPARA (gene 5465) (UniProt Q07869); assay: NVS_NR_hPPARa: NovaScreen (NVS) Nuclear Receptor Binding Assay for human Peroxisome Proliferator-activated Receptor alpha (PPARa) (AID 2283359);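 also: activity means loss of TR-FRET signal versus DMSO baseline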
# Outline: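 Cell-free binding assay with extracted human protein, read by TR-FRET 1 h after chemical dosing. Loss of signal relative to DMSO baseline indicates binding. Primary screen used duplicate single concentration (25 uM); actives followed up in concentration series.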
# [16] = target: rat Androgen Receptor (AR), Ar (gene 24208) (UniProt P15207); assay: NVS_NR_rAR: NovaScreen (NVS) Nuclear Receptor Binding Assay for rat Androgen Receptor (AR) (AID 2283366)
# Outline: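 Cell-free radioligand binding on extracts of prostate from testosterone-pretreated rats, read by filter-based scintillation counting 18 h after dosing. Loss of bound signal fitted positively versus DMSO; primary screen in duplicate at 25 uM, actives followed up in concentration series.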
# [17] = target: Norway rat Vesicular Monoamine Transporter (VMAT2), neurotransmitter transporter, Slc18a2 (gene 25549) (UniProt Q01827); assay: NVS_TR_rVMAT2: NovaScreen (NVS) Transporter Assay for Norway rat Vesicular Monoamine Transporter (VMAT2), neurotransmitter transporter (AID 2283376);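 also: actives lower the bound radioligand signal below the DMSO level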
# Outline: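 Rat forebrain tissue preparation used in a cell-free radioligand binding format; displacement read by filter-based scintillation counting 1 hour after dosing. Primary screen in duplicate at 25 uM, actives then run in concentration series; loss of signal versus DMSO baseline.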
# [18] = target: Agonist Androgen Response Element (ARE), AR (gene 367) (UniProt P10275); assay: OT_AR_ARELUC_AG_1440: Odyssey Thera (OT) 24-hour CHO-K1 Luciferase Assay for Agonist Androgen Response Element (ARE) (AID 2283379)
# Outline: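 Seed CHO-K1 cells; dose compounds for 24 h; add D-luciferin plus ATP in PBS; read luminescence. Signal increase relative to vehicle defines agonist activity, with at least 3 replicate wells per sample.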
# [19] = target: mouse Estrogen Receptor alpha (Era), Esr1 (gene 13982) (UniProt P19785); assay: NVS_NR_mERa: NovaScreen (NVS) Nuclear Receptor Binding Assay for mouse Estrogen Receptor alpha (Era) (AID 2283378);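 also: hit means loss of bound radioligand signal relative to DMSO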
# Outline: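 Cell-free radioligand competitive displacement binding, read by filter-based scintillation counting 18 h after dosing. Primary screen run in duplicate at 25 uM, actives retested in concentration series; loss of signal versus DMSO.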
# Chain of PGR (gene 5241) (P06401 whole entry, looked up): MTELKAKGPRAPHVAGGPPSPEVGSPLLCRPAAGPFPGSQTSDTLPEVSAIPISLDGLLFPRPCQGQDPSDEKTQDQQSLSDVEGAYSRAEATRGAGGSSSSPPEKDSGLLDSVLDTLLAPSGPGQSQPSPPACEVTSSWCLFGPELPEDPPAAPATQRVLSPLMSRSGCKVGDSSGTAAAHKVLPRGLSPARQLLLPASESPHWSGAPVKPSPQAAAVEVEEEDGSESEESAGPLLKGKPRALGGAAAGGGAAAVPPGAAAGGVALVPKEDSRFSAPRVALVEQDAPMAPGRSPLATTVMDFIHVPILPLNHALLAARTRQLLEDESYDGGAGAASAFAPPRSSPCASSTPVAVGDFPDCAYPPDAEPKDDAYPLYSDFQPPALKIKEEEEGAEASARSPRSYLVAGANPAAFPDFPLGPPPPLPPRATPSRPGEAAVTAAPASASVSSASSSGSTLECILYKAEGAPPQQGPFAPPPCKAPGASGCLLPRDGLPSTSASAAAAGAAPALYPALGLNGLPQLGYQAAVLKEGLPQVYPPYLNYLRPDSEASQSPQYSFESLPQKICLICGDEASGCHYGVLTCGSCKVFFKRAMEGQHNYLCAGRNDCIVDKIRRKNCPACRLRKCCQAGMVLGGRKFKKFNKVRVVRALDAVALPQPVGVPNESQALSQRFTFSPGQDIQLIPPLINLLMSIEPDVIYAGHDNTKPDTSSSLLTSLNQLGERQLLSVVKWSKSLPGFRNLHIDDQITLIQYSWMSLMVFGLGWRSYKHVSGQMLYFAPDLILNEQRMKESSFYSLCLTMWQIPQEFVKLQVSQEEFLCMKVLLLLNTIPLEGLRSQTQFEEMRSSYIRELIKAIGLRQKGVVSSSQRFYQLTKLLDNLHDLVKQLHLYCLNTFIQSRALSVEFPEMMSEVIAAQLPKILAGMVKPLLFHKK
# Chain of Estrogen receptor beta (Homo sapiens) (Q92731 whole entry, looked up, the tested form may be a part): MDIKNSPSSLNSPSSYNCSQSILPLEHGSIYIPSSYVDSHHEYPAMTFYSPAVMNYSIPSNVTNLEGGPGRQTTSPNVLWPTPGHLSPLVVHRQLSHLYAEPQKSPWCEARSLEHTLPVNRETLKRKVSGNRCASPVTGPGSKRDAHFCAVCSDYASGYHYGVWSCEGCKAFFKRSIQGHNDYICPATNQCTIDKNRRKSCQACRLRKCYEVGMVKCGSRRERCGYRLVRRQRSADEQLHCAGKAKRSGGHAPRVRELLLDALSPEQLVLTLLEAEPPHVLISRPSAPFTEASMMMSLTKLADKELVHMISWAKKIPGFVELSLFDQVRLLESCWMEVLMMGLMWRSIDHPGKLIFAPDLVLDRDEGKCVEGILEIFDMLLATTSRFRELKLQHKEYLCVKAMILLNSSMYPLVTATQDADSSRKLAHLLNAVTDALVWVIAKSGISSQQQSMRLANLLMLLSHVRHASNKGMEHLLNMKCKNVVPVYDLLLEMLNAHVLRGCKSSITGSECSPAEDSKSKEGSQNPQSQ
# Chain of guinea pig Sigma Receptor, Non-selective Binding, SIGMAR1 (gene 100135589) (Q60492 whole entry, looked up): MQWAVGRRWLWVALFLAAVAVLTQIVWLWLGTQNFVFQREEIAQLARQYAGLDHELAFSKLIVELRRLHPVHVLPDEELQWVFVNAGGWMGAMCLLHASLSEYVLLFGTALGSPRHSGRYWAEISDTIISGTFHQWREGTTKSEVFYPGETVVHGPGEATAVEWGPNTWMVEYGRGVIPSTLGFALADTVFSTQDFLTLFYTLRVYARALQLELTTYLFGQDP
# Chain of human Serotonin Transporter (SERT), SLC6A4 (gene 6532) (P31645 whole entry, looked up): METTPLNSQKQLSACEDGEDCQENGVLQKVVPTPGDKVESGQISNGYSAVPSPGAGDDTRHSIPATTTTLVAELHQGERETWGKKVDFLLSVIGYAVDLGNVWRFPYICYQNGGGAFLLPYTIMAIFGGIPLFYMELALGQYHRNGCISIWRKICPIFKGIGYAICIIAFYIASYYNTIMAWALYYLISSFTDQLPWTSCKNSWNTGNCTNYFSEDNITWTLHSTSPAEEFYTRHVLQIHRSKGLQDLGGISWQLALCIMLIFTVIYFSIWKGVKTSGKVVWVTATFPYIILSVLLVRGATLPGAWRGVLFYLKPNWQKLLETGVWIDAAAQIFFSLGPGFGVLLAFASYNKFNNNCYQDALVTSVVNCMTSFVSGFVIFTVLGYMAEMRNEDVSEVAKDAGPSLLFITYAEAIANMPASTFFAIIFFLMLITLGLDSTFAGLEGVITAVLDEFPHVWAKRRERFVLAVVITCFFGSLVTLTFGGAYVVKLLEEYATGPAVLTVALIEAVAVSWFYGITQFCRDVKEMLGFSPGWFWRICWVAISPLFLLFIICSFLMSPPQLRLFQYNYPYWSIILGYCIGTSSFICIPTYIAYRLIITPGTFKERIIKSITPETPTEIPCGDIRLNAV
# Chain of rat Serotonin Transporter (SERT), Slc6a4 (gene 25553) (P31652 whole entry, looked up): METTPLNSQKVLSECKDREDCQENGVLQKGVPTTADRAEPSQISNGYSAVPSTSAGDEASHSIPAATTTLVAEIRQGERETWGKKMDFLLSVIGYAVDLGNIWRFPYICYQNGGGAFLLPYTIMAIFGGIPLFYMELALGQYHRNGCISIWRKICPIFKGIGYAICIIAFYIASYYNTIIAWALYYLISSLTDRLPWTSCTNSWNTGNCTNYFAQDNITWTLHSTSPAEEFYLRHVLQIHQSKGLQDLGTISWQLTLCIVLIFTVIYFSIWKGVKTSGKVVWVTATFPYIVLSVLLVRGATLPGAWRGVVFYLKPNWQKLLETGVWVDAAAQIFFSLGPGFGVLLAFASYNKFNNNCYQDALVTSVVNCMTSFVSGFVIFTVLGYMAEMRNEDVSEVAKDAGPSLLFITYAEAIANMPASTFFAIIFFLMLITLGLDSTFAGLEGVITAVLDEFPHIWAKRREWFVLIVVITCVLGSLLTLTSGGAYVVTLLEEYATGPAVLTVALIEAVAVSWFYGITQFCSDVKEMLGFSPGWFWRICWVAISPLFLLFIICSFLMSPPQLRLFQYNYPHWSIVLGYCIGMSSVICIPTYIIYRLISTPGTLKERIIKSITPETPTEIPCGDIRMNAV
# Chain of human Thyroid Receptor Alpha (TRa), THRA (gene 7067) (P10827 whole entry, looked up): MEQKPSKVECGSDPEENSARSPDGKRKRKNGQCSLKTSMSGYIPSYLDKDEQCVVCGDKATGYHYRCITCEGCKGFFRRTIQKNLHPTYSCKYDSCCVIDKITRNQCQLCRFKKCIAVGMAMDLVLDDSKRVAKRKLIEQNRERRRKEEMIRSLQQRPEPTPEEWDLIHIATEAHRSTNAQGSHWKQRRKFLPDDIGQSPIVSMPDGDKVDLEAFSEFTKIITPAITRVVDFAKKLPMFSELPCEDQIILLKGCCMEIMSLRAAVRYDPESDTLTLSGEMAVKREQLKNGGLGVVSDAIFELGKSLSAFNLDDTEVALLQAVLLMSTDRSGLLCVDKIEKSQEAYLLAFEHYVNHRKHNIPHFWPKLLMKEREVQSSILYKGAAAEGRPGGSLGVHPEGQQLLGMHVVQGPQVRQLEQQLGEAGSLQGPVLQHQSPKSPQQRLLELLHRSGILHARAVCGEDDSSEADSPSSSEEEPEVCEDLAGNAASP
# Chain of Norway rat Vesicular Monoamine Transporter (VMAT2), neurotransmitter transporter, Slc18a2 (gene 25549) (Q01827 whole entry, looked up): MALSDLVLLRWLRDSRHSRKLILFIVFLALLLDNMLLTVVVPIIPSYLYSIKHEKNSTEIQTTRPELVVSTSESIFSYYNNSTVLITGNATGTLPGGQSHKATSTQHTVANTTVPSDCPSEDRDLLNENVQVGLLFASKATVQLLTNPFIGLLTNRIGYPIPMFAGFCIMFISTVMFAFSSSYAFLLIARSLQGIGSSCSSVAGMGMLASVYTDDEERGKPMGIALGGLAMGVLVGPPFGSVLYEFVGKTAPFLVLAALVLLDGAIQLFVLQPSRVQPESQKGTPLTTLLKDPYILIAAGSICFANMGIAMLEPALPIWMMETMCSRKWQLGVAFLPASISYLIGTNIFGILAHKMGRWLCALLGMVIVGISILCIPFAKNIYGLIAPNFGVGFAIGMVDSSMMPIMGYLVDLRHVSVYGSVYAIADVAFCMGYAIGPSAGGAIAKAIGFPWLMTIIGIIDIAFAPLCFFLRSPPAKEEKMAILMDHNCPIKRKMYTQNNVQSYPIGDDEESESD
# Chain of Peroxisome proliferator-activated receptor gamma (Homo sapiens) (P37231 whole entry, looked up): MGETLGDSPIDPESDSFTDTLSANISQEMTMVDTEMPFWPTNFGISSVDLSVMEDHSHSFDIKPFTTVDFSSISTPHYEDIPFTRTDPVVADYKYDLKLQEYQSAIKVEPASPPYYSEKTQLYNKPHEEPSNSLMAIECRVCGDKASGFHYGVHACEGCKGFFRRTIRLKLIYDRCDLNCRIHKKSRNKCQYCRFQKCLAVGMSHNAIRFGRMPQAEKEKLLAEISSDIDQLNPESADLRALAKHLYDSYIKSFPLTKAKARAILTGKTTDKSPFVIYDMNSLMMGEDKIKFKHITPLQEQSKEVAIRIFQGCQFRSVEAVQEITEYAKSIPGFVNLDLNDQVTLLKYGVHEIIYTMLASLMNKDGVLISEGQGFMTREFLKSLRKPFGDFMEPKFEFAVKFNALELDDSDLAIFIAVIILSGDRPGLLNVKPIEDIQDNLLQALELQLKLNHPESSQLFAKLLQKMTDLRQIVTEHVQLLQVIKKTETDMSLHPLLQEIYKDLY
# Chain of Nuclear receptor subfamily 1 group I member 2 (Homo sapiens) (O75469 whole entry, looked up): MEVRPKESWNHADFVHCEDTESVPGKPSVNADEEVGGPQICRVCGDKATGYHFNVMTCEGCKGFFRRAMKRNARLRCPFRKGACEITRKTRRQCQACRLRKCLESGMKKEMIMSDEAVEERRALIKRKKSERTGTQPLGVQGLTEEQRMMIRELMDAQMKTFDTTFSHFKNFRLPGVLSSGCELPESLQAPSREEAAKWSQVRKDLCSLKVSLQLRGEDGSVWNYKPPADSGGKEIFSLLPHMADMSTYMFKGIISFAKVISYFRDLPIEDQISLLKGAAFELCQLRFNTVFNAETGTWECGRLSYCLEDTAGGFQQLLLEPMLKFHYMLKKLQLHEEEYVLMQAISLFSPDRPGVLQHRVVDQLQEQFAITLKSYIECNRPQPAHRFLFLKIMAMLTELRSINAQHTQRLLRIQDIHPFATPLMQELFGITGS
smiles,measurement,setting,value
Cn1c(-c2ccccc2)cc(-c2ccccc2)[n+]1C,AC50,[1],0.133 µM (active)
same,outcome,[2],inactive
same,AC50,[3],2.75 µM (active)
same,outcome,[4],inactive
CSC(=O)c1c(C(F)F)nc(C(F)(F)F)c(C(=O)SC)c1CC(C)C,outcome,[1],inactive
same,outcome,[5],inactive
same,AC50,[4],21.5 µM (active)
COP(=S)(OC)Oc1ccc([N+](=O)[O-])c(C)c1,AC50,[6],4.97 µM (active)
same,outcome,[7],inactive
same,AC50,[8],9.62 µM (active)
same,AC50,[1],3.93 µM (active)
same,AC50,[9],3.38 µM (active)
same,AC50,[10],1.99 µM (active)
same,AC50,[5],4.96 µM (active)
same,AC50,[11],3.37 µM (active)
same,outcome,[4],inactive
CC1(C)C(C(=O)OC(C#N)c2cccc(Oc3ccccc3)c2)C1(C)C (stereo unspecified),AC50,[12],15.8 µM (active)
same,AC50,[5],9.99 µM (active)
same,outcome,[4],inactive
CCNP(=S)(OC)O/C(C)=C/C(=O)OC(C)C (stereo unspecified),outcome,[13],inactive
same,outcome,[9],inactive
same,outcome,[4],inactive
CC(C)N1C(=O)c2ccccc2NS1(=O)=O,AC50,[14],6.37 µM (active)
same,outcome,[10],inactive
same,AC50,[3],14.2 µM (active)
CCOC(=O)C(C)OC(=O)c1cc(Oc2ccc(C(F)(F)F)cc2Cl)ccc1[N+](=O)[O-] (stereo unspecified),outcome,[15],inactive
same,outcome,[6],inactive
same,outcome,[7],inactive
same,outcome,[8],inactive
same,outcome,[1],inactive
same,outcome,[12],inactive
same,outcome,[9],inactive
same,outcome,[10],inactive
same,AC50,[5],7.94 µM (active)
same,outcome,[11],inactive
same,outcome,[4],inactive
Cc1c(COC(=O)[C@@H]2[C@H](/C=C(\Cl)C(F)(F)F)C2(C)C)cccc1-c1ccccc1,outcome,[6],inactive
same,outcome,[9],inactive
same,AC50,[3],0.345 µM (active)
same,outcome,[4],inactive
CCCCOCN(C(=O)CCl)c1c(CC)cccc1CC,AC50,[8],8.18 µM (active)
same,outcome,[16],inactive
same,outcome,[4],inactive
N#Cc1c[nH]cc1-c1cccc2c1OC(F)(F)O2,AC50,[8],1.57 µM (active)
same,outcome,[9],inactive
same,outcome,[17],inactive
CCOc1cc(C(C)(C)C)ccc1C1COC(c2c(F)cccc2F)=N1 (stereo unspecified),outcome,[12],inactive
same,outcome,[5],inactive
same,outcome,[4],inactive
Cc1cc(C)nc(Nc2ccccc2)n1,AC50,[12],22 µM (active)
same,outcome,[9],inactive
same,AC50,[2],6.21 µM (active)
same,AC50,[5],25 µM (active)
same,outcome,[17],inactive
same,AC50,[3],4.72 µM (active)
CCCCC(O)(Cn1cncn1)c1ccc(Cl)cc1Cl (stereo unspecified),outcome,[6],inactive
same,outcome,[7],inactive
same,AC50,[8],1.29 µM (active)
same,outcome,[16],inactive
same,outcome,[9],inactive
same,AC50,[5],2.25 µM (active)
same,AC50,[17],15 µM (active)
same,AC50,[3],13.3 µM (active)
same,outcome,[18],inactive
same,outcome,[4],inactive
CC(C)=CC1C(C(=O)OCc2coc(Cc3ccccc3)c2)C1(C)C (stereo unspecified),outcome,[6],inactive
same,outcome,[8],inactive
same,AC50,[9],2.9 µM (active)
same,AC50,[5],25 µM (active)
same,AC50,[3],10.2 µM (active)
CCOc1nc(F)cc2nc(S(=O)(=O)Nc3c(Cl)cccc3Cl)nn12,outcome,[10],inactive
same,outcome,[11],inactive
COC(=O)N(C(=O)N1CO[C@@]2(C(=O)OC)Cc3cc(Cl)ccc3C2=N1)c1ccc(OC(F)(F)F)cc1,outcome,[5],inactive
C=C(C)CN(CC)c1c([N+](=O)[O-])cc(C(F)(F)F)cc1[N+](=O)[O-],AC50,[5],7.64 µM (active)
same,outcome,[11],inactive
same,AC50,[3],7.07 µM (active)
CC(C)NC(=O)N1CC(=O)N(c2cc(Cl)cc(Cl)c2)C1=O,outcome,[17],inactive
CCOP(=S)(OCC)Oc1nc(Cl)n(C(C)C)n1,outcome,[17],inactive
O=P(O)(O)CCCl,AC50,[3],10.6 µM (active)
COC(=O)NC(=S)Nc1ccccc1NC(=S)NC(=O)OC,outcome,[19],inactive
CCCC(=NOCC)C1=C(O)CC(CC(C)SCC)CC1=O (stereo unspecified),outcome,[19],inactive
